# Test results as given in ChEMBL document CHEMBL1961873, “Compounds: GSK PKIS; Assays: Nanosyn kinase panel” (2012).
# How the values were obtained:
# [1] = test system: Proto-oncogene tyrosine-protein kinase receptor Ret (Homo sapiens), P07949 [Y791F]; conditions: at 1 µM
# [2] = target: Macrophage-stimulating protein receptor (Homo sapiens) (UniProt Q04912); conditions: at 0.1 µM
# [3] = target: Macrophage-stimulating protein receptor (Homo sapiens) (UniProt Q04912); conditions: at 1 µM
# [4] = target: Proto-oncogene tyrosine-protein kinase ROS (Homo sapiens) (UniProt P08922); conditions: at 0.1 µM
# Proto-oncogene tyrosine-protein kinase ROS (Homo sapiens), sequence (P08922 whole entry): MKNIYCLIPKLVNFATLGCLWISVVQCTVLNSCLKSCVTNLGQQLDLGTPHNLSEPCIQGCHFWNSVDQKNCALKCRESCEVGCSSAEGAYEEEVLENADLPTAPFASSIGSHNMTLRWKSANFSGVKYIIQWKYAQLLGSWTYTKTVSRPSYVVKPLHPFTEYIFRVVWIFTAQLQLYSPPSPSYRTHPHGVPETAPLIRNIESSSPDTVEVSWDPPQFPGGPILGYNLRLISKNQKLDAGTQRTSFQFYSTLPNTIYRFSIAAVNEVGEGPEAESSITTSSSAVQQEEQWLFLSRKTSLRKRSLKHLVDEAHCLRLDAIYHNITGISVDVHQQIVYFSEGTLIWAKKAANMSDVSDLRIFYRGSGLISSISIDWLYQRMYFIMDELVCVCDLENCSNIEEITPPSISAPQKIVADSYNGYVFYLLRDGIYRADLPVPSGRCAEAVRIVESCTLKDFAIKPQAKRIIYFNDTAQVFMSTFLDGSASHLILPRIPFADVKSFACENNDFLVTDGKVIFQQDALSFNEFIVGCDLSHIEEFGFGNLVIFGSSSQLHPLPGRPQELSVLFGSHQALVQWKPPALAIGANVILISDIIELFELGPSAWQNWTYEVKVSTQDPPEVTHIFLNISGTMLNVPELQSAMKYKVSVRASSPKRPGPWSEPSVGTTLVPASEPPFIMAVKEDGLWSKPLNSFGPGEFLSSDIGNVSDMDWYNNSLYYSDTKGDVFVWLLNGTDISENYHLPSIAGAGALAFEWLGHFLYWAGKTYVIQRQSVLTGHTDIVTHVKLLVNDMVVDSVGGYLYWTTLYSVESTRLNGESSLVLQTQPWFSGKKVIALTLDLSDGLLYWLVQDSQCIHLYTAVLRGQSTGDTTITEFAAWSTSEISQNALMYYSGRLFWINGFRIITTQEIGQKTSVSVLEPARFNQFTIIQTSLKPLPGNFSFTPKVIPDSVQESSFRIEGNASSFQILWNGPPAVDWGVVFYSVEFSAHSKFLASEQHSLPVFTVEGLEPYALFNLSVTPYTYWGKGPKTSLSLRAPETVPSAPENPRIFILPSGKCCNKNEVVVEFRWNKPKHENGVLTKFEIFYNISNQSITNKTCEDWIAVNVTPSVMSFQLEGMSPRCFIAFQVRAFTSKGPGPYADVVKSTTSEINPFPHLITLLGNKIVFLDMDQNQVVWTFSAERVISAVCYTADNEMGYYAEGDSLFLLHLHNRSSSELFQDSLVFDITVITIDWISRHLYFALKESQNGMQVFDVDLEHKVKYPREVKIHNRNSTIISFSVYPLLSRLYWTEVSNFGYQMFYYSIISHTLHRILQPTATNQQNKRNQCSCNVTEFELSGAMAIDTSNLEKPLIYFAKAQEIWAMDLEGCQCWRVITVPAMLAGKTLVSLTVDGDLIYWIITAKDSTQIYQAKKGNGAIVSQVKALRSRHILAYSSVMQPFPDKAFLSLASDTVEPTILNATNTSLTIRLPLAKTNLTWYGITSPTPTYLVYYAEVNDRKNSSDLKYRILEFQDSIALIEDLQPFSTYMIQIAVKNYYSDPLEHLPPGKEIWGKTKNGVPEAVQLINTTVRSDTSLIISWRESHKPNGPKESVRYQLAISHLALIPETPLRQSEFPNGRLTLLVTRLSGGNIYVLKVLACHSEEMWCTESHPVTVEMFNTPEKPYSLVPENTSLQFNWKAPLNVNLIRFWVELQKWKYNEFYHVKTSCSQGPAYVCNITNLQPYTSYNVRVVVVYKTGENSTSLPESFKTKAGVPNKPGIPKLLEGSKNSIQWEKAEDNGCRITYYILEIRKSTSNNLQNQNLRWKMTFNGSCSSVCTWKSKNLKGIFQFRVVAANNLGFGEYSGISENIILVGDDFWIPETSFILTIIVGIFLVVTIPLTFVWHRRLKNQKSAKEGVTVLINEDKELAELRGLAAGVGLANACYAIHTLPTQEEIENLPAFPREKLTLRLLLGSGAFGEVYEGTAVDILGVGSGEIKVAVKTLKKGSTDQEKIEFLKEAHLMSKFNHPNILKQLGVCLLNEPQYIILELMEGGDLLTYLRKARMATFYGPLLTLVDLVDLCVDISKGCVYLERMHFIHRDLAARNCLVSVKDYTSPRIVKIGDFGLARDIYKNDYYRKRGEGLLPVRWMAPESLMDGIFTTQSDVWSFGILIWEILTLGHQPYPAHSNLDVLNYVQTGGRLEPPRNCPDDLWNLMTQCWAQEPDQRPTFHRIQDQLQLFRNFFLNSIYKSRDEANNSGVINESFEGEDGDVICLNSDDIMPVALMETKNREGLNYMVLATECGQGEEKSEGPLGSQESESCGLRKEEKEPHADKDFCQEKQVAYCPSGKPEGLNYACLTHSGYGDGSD
# [5] = target: Proto-oncogene tyrosine-protein kinase ROS (Homo sapiens) (UniProt P08922); conditions: at 1 µM
# [6] = target: Proto-oncogene tyrosine-protein kinase Src (Homo sapiens) (UniProt P12931); conditions: at 0.1 µM
# [7] = target: Proto-oncogene tyrosine-protein kinase Src (Homo sapiens) (UniProt P12931); conditions: at 1 µM
# [8] = target: Tyrosine-protein kinase Srms (Homo sapiens) (UniProt Q9H3Y6); conditions: at 0.1 µM
# [9] = target: Tyrosine-protein kinase Srms (Homo sapiens) (UniProt Q9H3Y6); conditions: at 1 µM
# [10] = target: Tyrosine-protein kinase SYK (Homo sapiens) (UniProt P43405); conditions: at 0.1 µM
# [11] = target: Tyrosine-protein kinase SYK (Homo sapiens) (UniProt P43405); conditions: at 1 µM
# [12] = target: T1, Tyrosine-protein kinase Tec (Homo sapiens) (UniProt P42680); conditions: at 0.1 µM
# T1 sequence (whole entry): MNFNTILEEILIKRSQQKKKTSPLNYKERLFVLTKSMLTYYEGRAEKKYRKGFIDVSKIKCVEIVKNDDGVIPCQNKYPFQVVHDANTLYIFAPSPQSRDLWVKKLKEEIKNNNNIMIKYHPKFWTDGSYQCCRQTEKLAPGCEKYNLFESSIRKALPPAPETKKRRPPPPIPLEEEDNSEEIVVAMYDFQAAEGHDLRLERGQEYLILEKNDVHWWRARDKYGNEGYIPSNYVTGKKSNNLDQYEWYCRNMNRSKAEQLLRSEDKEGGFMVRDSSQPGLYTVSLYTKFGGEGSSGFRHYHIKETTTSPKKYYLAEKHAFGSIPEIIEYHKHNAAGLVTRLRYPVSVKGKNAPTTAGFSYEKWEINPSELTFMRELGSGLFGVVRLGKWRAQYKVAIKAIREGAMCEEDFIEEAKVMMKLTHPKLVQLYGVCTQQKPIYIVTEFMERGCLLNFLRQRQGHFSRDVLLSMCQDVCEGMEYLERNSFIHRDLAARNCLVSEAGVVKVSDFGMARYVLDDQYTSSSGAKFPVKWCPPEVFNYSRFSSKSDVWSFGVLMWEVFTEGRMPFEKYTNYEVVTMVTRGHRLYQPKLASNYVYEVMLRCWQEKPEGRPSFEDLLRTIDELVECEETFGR
# [13] = target: T1, Tyrosine-protein kinase Tec (Homo sapiens); conditions: at 1 µM
# [14] = target: Angiopoietin-1 receptor (Homo sapiens) (UniProt Q02763); conditions: at 0.1 µM
# [15] = target: Angiopoietin-1 receptor (Homo sapiens) (UniProt Q02763); conditions: at 1 µM
# [16] = target: T2, Non-receptor tyrosine-protein kinase TNK1 (Homo sapiens) (UniProt Q13470); conditions: at 0.1 µM
# T2 sequence (whole entry): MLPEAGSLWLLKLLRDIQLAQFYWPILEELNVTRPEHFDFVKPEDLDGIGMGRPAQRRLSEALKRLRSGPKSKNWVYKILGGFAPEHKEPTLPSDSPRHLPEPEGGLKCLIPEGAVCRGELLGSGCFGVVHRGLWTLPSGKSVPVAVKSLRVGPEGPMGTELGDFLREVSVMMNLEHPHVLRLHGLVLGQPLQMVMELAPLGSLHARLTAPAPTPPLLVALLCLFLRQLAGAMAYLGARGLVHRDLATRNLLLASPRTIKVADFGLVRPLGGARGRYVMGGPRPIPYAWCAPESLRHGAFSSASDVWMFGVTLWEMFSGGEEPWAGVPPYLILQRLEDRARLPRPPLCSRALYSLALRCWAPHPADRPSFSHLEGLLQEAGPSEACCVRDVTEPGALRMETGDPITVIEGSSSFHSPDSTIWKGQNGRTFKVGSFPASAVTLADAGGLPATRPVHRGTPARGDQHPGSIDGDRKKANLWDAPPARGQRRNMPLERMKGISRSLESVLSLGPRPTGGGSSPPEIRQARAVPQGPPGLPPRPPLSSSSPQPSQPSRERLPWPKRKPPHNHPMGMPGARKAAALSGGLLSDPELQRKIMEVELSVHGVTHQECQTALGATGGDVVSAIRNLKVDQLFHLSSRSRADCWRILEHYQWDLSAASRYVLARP
# [17] = target: T2, Non-receptor tyrosine-protein kinase TNK1 (Homo sapiens); conditions: at 1 µM
# [18] = target: Activated CDC42 kinase 1 (Homo sapiens) (UniProt Q07912); conditions: at 0.1 µM
# [19] = target: Activated CDC42 kinase 1 (Homo sapiens) (UniProt Q07912); conditions: at 1 µM
# [20] = target: High affinity nerve growth factor receptor (Homo sapiens) (UniProt P04629); conditions: at 0.1 µM;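 further: each value is a mean of replicate percent inhibition readings against TRKA kinase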
# Macrophage-stimulating protein receptor (Homo sapiens), sequence (Q04912 25-304 limits assumed): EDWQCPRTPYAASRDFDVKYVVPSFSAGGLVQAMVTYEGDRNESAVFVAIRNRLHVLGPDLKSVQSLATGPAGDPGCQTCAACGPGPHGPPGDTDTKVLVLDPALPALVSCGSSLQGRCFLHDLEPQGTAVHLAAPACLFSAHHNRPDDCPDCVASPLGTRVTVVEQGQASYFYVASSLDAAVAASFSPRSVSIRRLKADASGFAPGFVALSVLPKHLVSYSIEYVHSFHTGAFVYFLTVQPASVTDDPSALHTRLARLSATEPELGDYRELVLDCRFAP
# Macrophage-stimulating protein receptor (Homo sapiens), sequence (Q04912 310-1400 limits assumed): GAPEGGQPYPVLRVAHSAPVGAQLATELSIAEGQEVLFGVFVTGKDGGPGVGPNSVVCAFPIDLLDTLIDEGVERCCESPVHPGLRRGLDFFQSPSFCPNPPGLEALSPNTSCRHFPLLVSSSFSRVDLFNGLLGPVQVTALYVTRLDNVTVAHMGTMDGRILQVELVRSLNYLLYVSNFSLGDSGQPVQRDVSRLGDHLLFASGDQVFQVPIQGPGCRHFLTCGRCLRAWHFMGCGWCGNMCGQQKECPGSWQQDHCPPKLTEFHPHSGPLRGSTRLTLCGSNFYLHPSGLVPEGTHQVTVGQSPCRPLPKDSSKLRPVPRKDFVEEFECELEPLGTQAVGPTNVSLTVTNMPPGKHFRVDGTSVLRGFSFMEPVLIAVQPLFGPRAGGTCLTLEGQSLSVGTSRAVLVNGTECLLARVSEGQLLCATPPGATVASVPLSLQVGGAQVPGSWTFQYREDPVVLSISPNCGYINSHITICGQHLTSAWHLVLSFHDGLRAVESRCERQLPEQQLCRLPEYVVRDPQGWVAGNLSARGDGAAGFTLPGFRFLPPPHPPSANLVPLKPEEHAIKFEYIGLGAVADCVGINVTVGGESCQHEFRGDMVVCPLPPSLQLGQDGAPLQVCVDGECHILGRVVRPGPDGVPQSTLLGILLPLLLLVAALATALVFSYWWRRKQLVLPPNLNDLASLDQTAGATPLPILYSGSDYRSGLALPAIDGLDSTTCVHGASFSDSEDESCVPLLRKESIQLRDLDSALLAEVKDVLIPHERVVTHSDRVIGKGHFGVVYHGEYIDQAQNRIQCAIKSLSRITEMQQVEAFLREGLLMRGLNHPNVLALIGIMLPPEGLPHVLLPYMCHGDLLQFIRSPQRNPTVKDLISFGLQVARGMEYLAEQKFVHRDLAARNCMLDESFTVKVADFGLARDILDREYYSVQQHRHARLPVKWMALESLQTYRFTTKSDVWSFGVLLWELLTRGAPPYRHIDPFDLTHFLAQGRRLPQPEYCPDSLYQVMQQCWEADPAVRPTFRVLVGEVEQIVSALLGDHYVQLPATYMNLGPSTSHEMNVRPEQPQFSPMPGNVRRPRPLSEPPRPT
# Proto-oncogene tyrosine-protein kinase receptor Ret (Homo sapiens), P07949 [Y791F], sequence (P07949 whole entry Y791F): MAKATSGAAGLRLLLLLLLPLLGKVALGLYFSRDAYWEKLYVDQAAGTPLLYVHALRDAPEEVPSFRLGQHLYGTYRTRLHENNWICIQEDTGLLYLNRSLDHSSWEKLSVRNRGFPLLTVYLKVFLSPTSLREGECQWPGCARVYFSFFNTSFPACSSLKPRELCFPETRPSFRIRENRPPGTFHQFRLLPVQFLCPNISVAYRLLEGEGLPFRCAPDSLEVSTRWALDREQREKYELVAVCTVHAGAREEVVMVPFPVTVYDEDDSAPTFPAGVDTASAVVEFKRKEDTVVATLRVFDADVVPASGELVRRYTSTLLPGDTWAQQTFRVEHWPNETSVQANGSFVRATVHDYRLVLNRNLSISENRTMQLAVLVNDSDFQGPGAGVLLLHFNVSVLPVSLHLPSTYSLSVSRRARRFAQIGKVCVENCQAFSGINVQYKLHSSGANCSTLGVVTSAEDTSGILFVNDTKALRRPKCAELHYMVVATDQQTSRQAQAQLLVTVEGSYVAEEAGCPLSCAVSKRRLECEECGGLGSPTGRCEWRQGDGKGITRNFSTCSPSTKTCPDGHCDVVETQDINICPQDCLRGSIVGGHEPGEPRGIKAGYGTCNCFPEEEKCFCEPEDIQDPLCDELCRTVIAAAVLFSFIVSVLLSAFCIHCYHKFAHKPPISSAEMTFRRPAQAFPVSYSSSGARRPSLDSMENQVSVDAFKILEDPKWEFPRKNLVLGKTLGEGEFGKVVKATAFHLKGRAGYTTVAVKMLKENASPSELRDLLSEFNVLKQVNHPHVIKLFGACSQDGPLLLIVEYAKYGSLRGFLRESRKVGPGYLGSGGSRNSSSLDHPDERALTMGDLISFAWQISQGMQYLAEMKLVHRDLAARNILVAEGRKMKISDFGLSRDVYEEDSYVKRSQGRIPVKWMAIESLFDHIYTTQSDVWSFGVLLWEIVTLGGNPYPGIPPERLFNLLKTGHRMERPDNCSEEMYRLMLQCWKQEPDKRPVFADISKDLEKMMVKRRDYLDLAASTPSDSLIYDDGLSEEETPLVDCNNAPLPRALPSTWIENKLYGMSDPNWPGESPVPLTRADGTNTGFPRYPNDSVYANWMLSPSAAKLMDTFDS
Structure (SMILES),inhibition [1] [%],inhibition [2] [%],inhibition [3] [%],inhibition [4] [%],inhibition [5] [%],inhibition [6] [%],inhibition [7] [%],inhibition [8] [%],inhibition [9] [%],inhibition [10] [%],inhibition [11] [%],inhibition [12] [%],inhibition [13] [%],inhibition [14] [%],inhibition [15] [%],inhibition [16] [%],inhibition [17] [%],inhibition [18] [%],inhibition [19] [%],inhibition [20] [%]
COc1cc(Nc2ncc(-c3ccccc3)o2)cc(OC)c1OC,16.2,-0.55,3.47,2.53,15.8,19.7,72.4,-1.26,3.83,-0.67,-1.68,-2.02,4.55,0.66,5.14,4.15,28.4,0,0.48,3.35
C[C@@H](Oc1cc(-n2cnc3ccc(OCC4CCN(C)CC4)cc32)sc1C(N)=O)c1ccccc1Cl,20.1,0.85,13.1,10.2,21.6,11.9,33.2,-3.18,-0.97,-0.18,2.34,6.45,6.29,4.83,19.8,7.13,26.1,3.05,19.8,1.86
COC(=O)Nc1nc2ccc(Sc3ccc(NC(=O)Nc4cc(C(F)(F)F)ccc4F)cc3)cc2[nH]1,73.9,-5.81,-0.55,-2.6,0.19,17.4,12.5,1.2,-0.15,0.25,-0.54,3.34,5.46,21.1,70.7,2.15,25.3,0.06,1.64,62.7
NC(=O)c1cc(-c2ccc(F)cc2)cc(-c2ccncc2)c1N,8.5,3.91,2.73,3.93,6.41,-1.61,10.9,-0.29,-1.13,-2.32,1.28,2.88,5.71,4.39,3.08,3.42,7.48,0.31,-0.36,2.33
FC(F)(F)c1cccc(Nc2nccc(-c3cnn4nc(-c5ccccc5)ccc34)n2)c1,9,3.97,1.8,0.97,9.02,5.04,8.31,-0.79,-0.77,-0.05,-6.97,-0.76,4.7,0.12,4.87,1.51,8.59,0.76,1.15,-0.16
C/C(Nc1ccc(S(N)(=O)=O)cc1)=C1/C(=O)Nc2ccccc21,40.3,5.82,4,3.08,8.7,-2.31,0.81,1.16,4.16,-1.12,0.6,-1.54,-2.14,0.44,2.44,-3.91,9.56,-1.14,0.65,4.48
C#Cc1cccc(Nc2ncnc3ccc(OCCCCNCCS(C)(=O)=O)cc23)c1,31.3,1.53,7.33,3.71,8.09,1.2,17.9,0.83,5.07,-6.78,0.39,5.96,9.84,5.13,12.5,2.31,20.9,2.03,7.01,2.95
